Drawing on PubChem BioAssay AID683 (University of Pittsburgh Molecular Library Screening Center, 2007), this text covers EC50 for two compounds.

The nature of this assay: H2O2 producers via compound redox cycling – biochemical, 1.0 mM DTT, Cdc25B catalytic domain, artefact control, dose response (AID 683). As to conditions: cell-free redox cycling H2O2 generation.

Some of the results follow. A number with no mark means an inactive call. No stated cut-off is given here; in the data, active means EC50 below about 50 µM; inactive means the rest.

Turning to `COc1cccc2c(C)c(C(=O)O)[nH]c12`, the EC50 was more than 50 µM.
The same measure for `c1ccc(CSc2nnc(-c3ccco3)c(-c3ccco3)n2)cc1`: more than 50 µM.

The EC50 is the concentration needed to bring the measured effect to its halfway point.
